{"source": "PubChem BioAssay AID602438", "about": "(Sanford-Burnham Center for Chemical Genomics, 2012)", "note": "In all, about 360,000 compounds went through this assay and about 3,100 (0.86%) were called active.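 How the source made its calls: active means inhibition or corrected inhibition above about 18%, plus a signal ratio from 0.5 to 1.5 (limit read from the data, passing the limit was not always enough); inactive means the rest.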 The full list was thinned out, with actives kept by preference.", "data": [{"target": "Neuropilin-1 (Homo sapiens) (UniProt O14786)", "sequence (O14786 whole entry, looked up)": "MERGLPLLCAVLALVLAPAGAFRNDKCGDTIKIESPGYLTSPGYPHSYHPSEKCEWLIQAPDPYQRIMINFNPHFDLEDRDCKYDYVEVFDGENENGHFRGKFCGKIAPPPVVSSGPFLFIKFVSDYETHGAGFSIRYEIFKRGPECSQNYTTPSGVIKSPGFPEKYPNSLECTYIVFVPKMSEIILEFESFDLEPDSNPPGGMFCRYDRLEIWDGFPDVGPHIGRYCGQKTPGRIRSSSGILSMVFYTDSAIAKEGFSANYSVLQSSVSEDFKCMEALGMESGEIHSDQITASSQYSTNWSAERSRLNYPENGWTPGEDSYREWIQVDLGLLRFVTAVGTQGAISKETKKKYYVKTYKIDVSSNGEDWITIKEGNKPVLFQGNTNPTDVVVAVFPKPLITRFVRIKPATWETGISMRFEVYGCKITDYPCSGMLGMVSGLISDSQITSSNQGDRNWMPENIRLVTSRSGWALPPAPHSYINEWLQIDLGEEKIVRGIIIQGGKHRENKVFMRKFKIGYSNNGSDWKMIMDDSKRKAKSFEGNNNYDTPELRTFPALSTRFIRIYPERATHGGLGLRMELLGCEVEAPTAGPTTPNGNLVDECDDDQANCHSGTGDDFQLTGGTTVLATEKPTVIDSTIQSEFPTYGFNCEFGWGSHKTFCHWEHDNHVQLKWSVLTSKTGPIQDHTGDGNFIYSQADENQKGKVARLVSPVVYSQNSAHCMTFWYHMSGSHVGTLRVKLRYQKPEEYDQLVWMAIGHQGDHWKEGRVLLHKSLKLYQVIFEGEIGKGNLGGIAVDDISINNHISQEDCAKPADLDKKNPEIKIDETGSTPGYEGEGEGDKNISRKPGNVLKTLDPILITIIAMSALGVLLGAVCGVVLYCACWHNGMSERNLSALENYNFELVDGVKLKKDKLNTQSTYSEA", "test": "modulators of CendR peptide binding to NRP-1, primary screen, biochemical, fluorescence polarization, uHTS (AID 602438)", "conditions": "FAM-RPARPAR peptide binding to NRP-1, fluorescence polarization; at 25 µM; hits give high values", "values": [{"smiles": "Cc1nn(C)c(Cl)c1CN1CCC(n2nccc2NC(=O)C2CCCC2)CC1", "inhibition": "-2.2% (inactive)"}, {"smiles": "O=C(C1CCN(CC2CCCCC2)CC1)N1CCCC1", "inhibition": "10.7% (inactive)"}, {"smiles": "Cc1ccc(S(=O)(=O)N2CCC(=O)N([C@H](COCc3ccccc3)Cc3ccccc3)CC2)cc1", "inhibition": "-15.7% (inactive)"}, {"smiles": "CCOC(=O)C1=CC[C@@H](c2ccccc2)N(S(=O)(=O)c2ccc(C)cc2)[C@H]1c1cccc(OC)c1", "inhibition": "26% (active)"}, {"smiles": "O=C(CSc1nnc(-c2cccs2)n1Cc1ccco1)c1ccc2c(c1)OCO2", "inhibition": "37.5% (active)"}, {"smiles": "CCCn1c2ccccc2c2cnn(CC(=O)NCCCN3CCCCC3CC)c(=O)c21", "note": "(stereo not given)", "inhibition": "29.4% (active)"}, {"smiles": "CCNC(=O)N(CC)C[C@H]1N[C@@](CC)(C(=O)OC)[C@H]2C(=O)N(Cc3ccccc3)C(=O)[C@@H]12", "inhibition": "-9.5% (inactive)"}, {"smiles": "Cc1cc(Cl)c2oc(C(=O)N(C)C(C)c3ccccn3)c(C)c2c1", "note": "(stereo not given)", "inhibition": "9.3% (inactive)"}, {"smiles": "O=C(NC(=O)c1ccccc1N1CCCCC1)Nc1ccc(Br)cc1", "inhibition": "5.9% (inactive)"}, {"smiles": "COc1ccc(CC(=O)OC(C)C(=O)Nc2ccc(S(N)(=O)=O)cc2)cc1", "note": "(stereo not given)", "inhibition": "-4.6% (inactive)"}, {"smiles": "CC1(C)C/C(=C(/C#N)C(N)=O)CCO1", "inhibition": "51% (active)"}, {"smiles": "COC(=O)C1CCN(CC(N)=O)CC1", "inhibition": "-10.1% (inactive)"}, {"smiles": "O=C(CSc1nnc(-c2cccnc2)n1Cc1ccco1)c1ccc(Cl)c(Cl)c1", "inhibition": "-25.2% (inactive)"}, {"smiles": "O=C(COc1ccc(S(=O)(=O)NCCc2ccccc2)cc1)N1CCCC1", "inhibition": "0.6% (inactive)"}, {"smiles": "O=C(Cc1ccc(S(=O)(=O)N2CCOCC2)s1)N1CCN(c2ccc(C(F)(F)F)cc2[N+](=O)[O-])CC1", "inhibition": "27.6% (active)"}, {"smiles": "NC(=O)CSc1nnc(-c2cccc(S(=O)(=O)N3CCOCC3)c2)o1", "inhibition": "-9.5% (inactive)"}, {"smiles": "CCNC(=S)N(CCc1c(C)[nH]c2ccc(C)cc12)Cc1ccco1", "inhibition": "-23.4% (inactive)"}, {"smiles": "CCOC(=O)CSc1nc(N2CCOCC2)c2c(c1C#N)CC(C(C)C)OC2", "note": "(stereo not given)", "inhibition": "-2% (inactive)"}, {"smiles": "COc1ccc(Cl)cc1S(=O)(=O)N1CCC(O)(c2ccc(Cl)cc2)CC1", "inhibition": "3% (inactive)"}, {"smiles": "COc1ccc(C2CC(c3cccs3)=NN2C(=O)COC(=O)c2cc3ccccc3cc2O)cc1OC", "note": "(stereo not given)", "inhibition": "6.7% (inactive)"}, {"smiles": "CC1(c2cccc(Br)c2)NC(=O)N(CC(=O)NCCC2=CCCCC2)C1=O", "note": "(stereo not given)", "inhibition": "6.7% (inactive)"}, {"smiles": "Cc1cc(N2C(=O)c3ccc(C(=O)NCc4ccccc4)cc3C2=O)no1", "inhibition": "-12.4% (inactive)"}, {"smiles": "COC(=O)c1c(C)[nH]c(C(=O)/C=C/c2ccc(Cl)cc2)c1C", "inhibition": "41% (active)"}, {"smiles": "COC(=O)c1c(CCl)noc1C(=O)NC(C)C", "inhibition": "28.8% (active)"}, {"smiles": "Cc1ccc([C@@H]2CC=C(C(=O)O)[C@H](c3cccc(Cl)c3)N2S(=O)(=O)c2ccc(C)cc2)cc1", "inhibition": "-10.9% (inactive)"}, {"smiles": "CCCN(CCC)S(=O)(=O)c1ccc(C(=O)NNC(=O)c2cc(OC)c(OC)c(OC)c2)cc1", "inhibition": "-2.3% (inactive)"}, {"smiles": "COC(=O)c1ccc(C(=O)Nc2cc(Cl)ccc2Cl)cc1NC(=O)c1ccccc1C", "inhibition": "-6% (inactive)"}, {"smiles": "O=C(CP(=O)(c1ccccc1)c1ccccc1)N1CCOCC1", "inhibition": "12.2% (inactive)"}, {"smiles": "NC(=O)COc1ccccc1C(=O)NC12CC3CC(CC(C3)C1)C2", "inhibition": "-2.6% (inactive)"}, {"smiles": "O=C(C[n+]1cc(-c2ccc(Cl)c(Cl)c2)n2c1CCC2)c1cccs1", "inhibition": "-11.8% (inactive)"}, {"smiles": "N#C/C=C\\Oc1ccc(Cl)cc1N", "inhibition": "-3.7% (inactive)"}, {"smiles": "COCCNC(=O)C1C(=O)Nc2ccccc2C(=O)N1c1ccc2c(c1)OCCO2", "note": "(stereo not given)", "inhibition": "-11.4% (inactive)"}, {"smiles": "O=C(CN1C(=O)NC(Cc2c[nH]c3ccccc23)C1=O)Nc1ccccc1C(F)(F)F", "note": "(stereo not given)", "inhibition": "-6.7% (inactive)"}, {"smiles": "O=C(CNCc1ccco1)Nc1cc(S(=O)(=O)N2CCOCC2)ccc1N1CCCC1", "inhibition": "7.8% (inactive)"}, {"smiles": "Cc1ccc2c(c1)C1CN(C)CCC1N2C(=S)Nc1ccc(Cl)cc1Cl", "note": "(stereo not given)", "inhibition": "-11.4% (inactive)"}, {"smiles": "Cc1nnc(CN(C)Cc2cn[nH]c2-c2ccc(-c3ccccc3)cc2)o1", "inhibition": "-2.9% (inactive)"}, {"smiles": "Cc1nc(N2CCCC2C(=O)O)c2oc3ccccc3c2n1", "note": "(stereo not given)", "inhibition": "29.6% (active)"}, {"smiles": "COc1ccc(N(CC(=O)NCCSCc2cccc(Cl)c2)S(C)(=O)=O)cc1", "inhibition": "-7.7% (inactive)"}, {"smiles": "CCN(CC)S(=O)(=O)c1ccc(C(=O)N2CCN(C3=NS(=O)(=O)c4ccccc43)CC2)cc1", "inhibition": "-0.8% (inactive)"}, {"smiles": "O=C(CCN1CCCO1)N1CCCC(N2CCN(c3cccc(C(F)(F)F)c3)CC2)C1", "note": "(stereo not given)", "inhibition": "10.2% (inactive)"}, {"smiles": "O=C(C[C@H]1CC[C@H]2[C@@H](COC[C@H](O)CN2C(=O)c2ccccn2)O1)N1CCN(c2ccccc2)CC1", "inhibition": "2.2% (inactive)"}, {"smiles": "O=P(c1cccs1)(c1cccs1)c1cccs1", "inhibition": "6.4% (inactive)"}, {"smiles": "Cc1ccc(OCc2nnc(NC(=O)OCC(C)C)s2)cc1", "inhibition": "19.5% (active)"}, {"smiles": "CCc1ccccc1NC(=O)CN(C)S(=O)(=O)c1ccc2c(c1)c(=O)n(C)c(=O)n2C", "inhibition": "7.6% (inactive)"}, {"smiles": "CC1CCCC(N2CCN(C(=O)c3ccc(F)cc3)CC2)C1", "note": "(stereo not given)", "inhibition": "1.1% (inactive)"}, {"smiles": "Cc1ccc(-n2c(C)cc(/C=N\\NC(=O)CC(=O)NC(C)C)c2C)cc1", "inhibition": "32.4% (active)"}, {"smiles": "Cc1cccc(NC(=O)C2CCN(C(=O)NC3CCCCC3)CC2)c1", "inhibition": "-7.7% (inactive)"}, {"smiles": "CC(CC(=O)C1C(C)C=CCC1(C)C)NNC(N)=O", "note": "(stereo not given)", "inhibition": "12.3% (inactive)"}, {"smiles": "CCOC(=O)C1CCN(C(=O)CN2C(=O)NC(C)(c3ccc4cc(OC)ccc4c3)C2=O)CC1", "note": "(stereo not given)", "inhibition": "-3.2% (inactive)"}, {"smiles": "CCCCN(C)CCNC(=O)C1CCCN(S(=O)(=O)c2cccc3nsnc23)C1", "note": "(stereo not given)", "inhibition": "-1.2% (inactive)"}, {"smiles": "CCOC(=O)c1ccc(NC(=S)N2CCN(c3ccccn3)CC2)cc1", "inhibition": "11.2% (inactive)"}, {"smiles": "Cc1cccc(NC(=O)CN2CCCN(S(=O)(=O)c3ccc(Br)s3)CC2)c1", "inhibition": "1.1% (inactive)"}, {"smiles": "C[C@@H]1CC[C@]2(O[C@@H](CCO)C[C@H](O)[C@H]2O)O1", "inhibition": "-18.9% (inactive)"}, {"smiles": "O=C(NCc1ccc2c(c1)OCO2)C1CCCN(S(=O)(=O)c2cccs2)C1", "note": "(stereo not given)", "inhibition": "-10.1% (inactive)"}, {"smiles": "O=C(CNC(=O)c1n[nH]c2ccccc12)Nc1cc(Cl)ccc1Cl", "inhibition": "3.5% (inactive)"}, {"smiles": "CCC(C)(C)NC(=O)c1cc([N+](=O)[O-])ccc1N1CCCCC1", "inhibition": "8.9% (inactive)"}, {"smiles": "CCN(CC)C(=O)N1CCN(C(=O)c2ccc(C)cn2)CC1", "inhibition": "0.3% (inactive)"}, {"smiles": "O=C(OCC(=O)N1CCN(c2ccccc2)CC1)c1ccc([N+](=O)[O-])s1", "inhibition": "-3.7% (inactive)"}, {"smiles": "COc1ccc(C(=O)COC(=O)COc2ccc(C)c(C)c2)cc1", "inhibition": "33.9% (active)"}, {"smiles": "CCCOc1ccc(CNC(=O)C2CCN(c3nn4c(=O)cc(C)nc4s3)CC2)cc1", "inhibition": "-7.5% (inactive)"}]}]}
